Screening results: PubChem BioAssay, National Center for Advancing Translational Sciences (NCATS)
DRD3 agonist = activates the human D3 dopamine receptor | P35462 | D3R DiscoveRx beta-arrestin cells, luminescence, 90 min | max activation, % | actives 0.58% (n = 410,000); in the data active = max activation above about 30%; also: 0% is about no effect
Target sequence (P35462 whole entry, looked up): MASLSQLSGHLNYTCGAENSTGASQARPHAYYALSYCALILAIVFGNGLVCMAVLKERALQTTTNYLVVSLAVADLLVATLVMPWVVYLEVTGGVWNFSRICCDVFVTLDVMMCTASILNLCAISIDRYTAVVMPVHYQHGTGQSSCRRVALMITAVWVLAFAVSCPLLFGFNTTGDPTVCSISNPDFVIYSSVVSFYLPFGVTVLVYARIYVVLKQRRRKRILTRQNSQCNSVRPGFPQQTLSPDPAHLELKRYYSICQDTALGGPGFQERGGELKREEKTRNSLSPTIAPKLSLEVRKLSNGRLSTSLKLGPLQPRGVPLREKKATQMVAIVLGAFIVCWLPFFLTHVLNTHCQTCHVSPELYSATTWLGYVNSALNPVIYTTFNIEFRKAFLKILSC
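Agonist-mode cell screen: cells plated at 1500/well and incubated overnight at 37 °C, then exposed to library compounds for 90 min at 37 °C. Detection reagent was added for 30–60 min at room temperature, and luminescence was read.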
MCF10A rereplic = DNA re-replication induction in MCF 10a cells. MCF 10A DNA re-replication, Hoechst nuclear intensity, 48 h. Potency, µM (series often up to 46.1 µM), for the others: at the highest dose activity, positive = re-replication, most hits filed as activators. actives 2.9% (n = 350,000). AID 624296; also: potency is read from the fitted curve at half-maximal effect; % of control where 0% means no effect; nearly all actives have a fitted effect of over 50% in size
KB-3-1 tox = KB-3-1 parental cell cytotoxicity; actives 1.4% (n = 400,000); AID 1347075; KB-3-1 viability, CellTiter-Glo ATP luminescence, 72 h; Potency, µM (top dose mostly 46.1 µM), usual class: cytotoxic; also: potency is read from the fitted curve at half-maximal effect; % is scaled to controls: 0 for no effect and ±100 for the full control effect; nearly all actives have a fitted effect of over 60% in size
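KB-3-1 parental drug-naive adenocarcinoma cells in DMEM/10% FBS, incubated 72 h at 37 C with pin-transferred compounds across a concentration series. Viability by CellTiter-Glo luminescence; concentration-response curves fitted after normalization.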
KB-V1 MDR tox = kills drug-selected multidrug resistant KB-V1 cells. AID 1347076. KB-V1 MDR cells viability, CellTiter-Glo, 72 h. actives 3.4% (n = 400,000). Potency, µM (doses to about 46.1 µM), hits mostly cytotoxic; also: potency is read from the fitted curve at half-maximal effect; % is scaled to controls: 0 for no effect and ±100 for the full control effect; nearly all actives have a fitted effect of over 60% in size
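KB-V1 cells (P-gp-expressing MDR subline of KB-3-1) in phenol-red-free DMEM with 10% FBS were exposed to library compounds over a concentration series for 72 h at 37 degrees C. Viability read by CellTiter-Glo luminescence; concentration-effect curves fitted after normalization.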
DRD3 antagonist = blocks the human D3 dopamine receptor; D3R cells, DiscoveRx beta-arrestin luminescence, antagonist mode; stronger effect = lower value; P35462; max response, negative = inhibition, %; actives 2.5% (n = 360,000); AID 652054; in the data active = max response below about -50%; inconclusive = no clear call, values can overlap the other calls; also: % is scaled to controls: 0 for no effect and ±100 for the full control effect
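Cells expressing the human receptor were seeded at 1500 cells/well, incubated overnight at 37 degrees C in 5% CO2, then exposed to library compounds with dopamine controls for 90 minutes at 37 degrees C before luminescent detection.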
SW480 rereplic = induces DNA re-replication in SW480 colon adenocarcinoma cells. actives 1.8% (n = 340,000). SW480 DNA re-replication, Hoechst DNA content imaging, 48 h. AID 624297. Potency, µM (series often up to 46.1 µM), for inactives: at the top dose re-replication activation, actives largely listed as activators; also: potency is read from the fitted curve at half-maximal effect; % of control where 0% means no effect; nearly all actives have a fitted effect of over 55% in size
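Treated cells incubate 48 hr (37 C, 5% CO2), are stained 40 min with Hoechst, and nuclear fluorescence is enumerated; a rise in nuclei with high DNA signal marks re-replication.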
Active calls of the source: *; i = inactive; ? = inconclusive; . = not tested or not shown; [ ] = another dose, or the depositor's remark. Hits are enriched below; roughly 8.9% of the tested compounds scored in any of these assays. Unless noted, calls follow the shape of the dose curve; as a rule, active = well fitted curve in the direction sought with a large enough effect; inconclusive = small, poorly fitted or top-dose-only effect, or another doubt; inactive = no such curve, though single readings can be large; an effect the other way counts as inactive or inconclusive.

SMILES	DRD3 agonist	MCF10A rereplic	KB-3-1 tox	KB-V1 MDR tox	DRD3 antagonist	SW480 rereplic
COc1ccc(C(=O)Nc2ccc(Cl)c(S(=O)(=O)Nc3ccccc3OC)c2)cc1	24	9%	?	2.3µM*	10	3%
O=C(NC(=S)NNC(=O)c1ccccc1O)c1cccc([N+](=O)[O-])c1	43*	3%	?	i	8	-76%
NC(Cc1ccc(C(F)(F)F)cc1)c1csc(Nc2nncc3ccccc23)n1 (stereo unspecified)	2	.	?	16µM*	17	.
CCOc1ccc(/C=C/C(=O)Oc2ccc(OC)cc2)cc1	-2	5%	i	?	-7	15µM*
Cc1nn2c(-c3ccccc3)nnc2c2ccccc12	3	0%	?	5.8µM*	-17	-2%
COCCCOc1cc(C[C@@H](C[C@H](N)[C@@H](O)C[C@H](C(=O)NCC(C)(C)C(N)=O)C(C)C)C(C)C)ccc1OC	12	.	.	.	.	.
CC(=O)Nc1c(C)nn(-c2ccccc2)c1N1CCC(C(=O)NCc2cccc(F)c2)CC1	2	.	.	.	.	.
c1ccc(Nc2nc(NCc3ccco3)c3ccccc3n2)cc1	3	?	?	?	-12	?
O=C(O)[C@@H]1CSCN1	-20	2%	.	.	.	0%
Cc1ccccc1C(=O)Nc1nnc(SCc2cc(=O)n3ccccc3n2)s1	9	.	.	.	.	.
Cc1cc(N2C(=O)CC(N3CCN(c4ccc(C(=O)c5cccs5)cc4)CC3)C2=O)no1 (stereo unspecified)	3	1%	i	i	-52*	-1%
c1ccc(Cc2nnc3sc(C4COc5ccccc5O4)nn23)cc1 (stereo unspecified)	-1	9%	i	15µM*	14	-3%
O=C(CSc1n[nH]c(-c2ccccc2)n1)NCCc1ccccc1	7	.	i	i	.	.
Cc1cc2oc(=O)c(CC(=O)NCCCN(C)C)c(C)c2c2occ(C(C)(C)C)c12	4	?	?	?	-5	9.2µM*
COC(=O)Oc1c(Br)c(=O)oc2ccccc12	-1	3%	i	i	-82*	4%
CN1C(=O)/C(=C/c2cccc(Cl)c2)Sc2ccc(C(=O)N3CCOCC3)cc21	-10	21µM*	i	i	-30	?
N#Cc1nc(COc2ccccc2)oc1N1CCN(Cc2ccccc2)CC1	5	?	i	i	9	-6%
CN(CC(=O)Nc1ccc(Cl)cc1)C(=O)C1=COCCO1	-7	0%	i	i	6	-2%
CCc1ccc2oc(C(=O)NCC(c3ccc(Cl)cc3)N3CCOCC3)c(C)c2c1 (stereo unspecified)	8	.	i	i	.	.
N#Cc1ccc(N)cc1OCCCN1CCCCC1	-25	-30%	i	?	-52*	-5%
Cc1ccc(C(C)C)cc1OCC(=O)NCCCn1ccnc1	-30	1.5µM*	i	i	?	17%
C#CCOCCOCCOCCNc1nc(N2CCN(C(=O)[C@H](C)n3cc(CCC(=O)O)nn3)CC2)nc(N2CCN(C(=O)[C@H](CCCCN)n3cc(CCCC)nn3)CC2)n1	-1	-12%	i	i	-6	3%
CC(O)(c1cccnc1)c1nc(-c2cccc(F)c2)cs1 (stereo unspecified)	-1	.	i	i	-11	.
CCOc1ccc(CN2CCN(Cc3cccc4c3OCO4)CC2CCO)cc1 (stereo unspecified)	-19	7%	i	i	-61*	-4%
Cc1ccc(/C=C2/C(=O)C3(C)CCC2C3(C)C)cc1 (stereo unspecified)	.	?	.	.	.	1%
SMILES	DRD3 agonist	MCF10A rereplic	KB-3-1 tox	KB-V1 MDR tox	DRD3 antagonist	SW480 rereplic
COc1ccccc1N1CCN(C(=O)c2nn(-c3ccc(C)cc3)c(=O)n(C)c2=O)CC1	-7	.	i	i	.	.
CN(C)CCCN1c2ccc3ccccc3c2Sc2cccc(Cl)c21	-11	?	?	15µM*	1	?
Cc1ccc(S(=O)(=O)c2cn(Cc3ccccc3Cl)c3ccc(F)cc3c2=O)cc1	1	.	i	i	.	.
COc1ccc(-c2nn(C)c(=O)c3ccccc23)cc1NC(=O)Cn1nc(C)c2ccccc2c1=O	-32	16%	i	21µM*	?	28%
COc1ccc(CNC(=O)CCC(=O)c2ccc(C)cc2)cc1OC	4	-2%	i	i	4	-19%
CCN1CCN(c2sc(S(=O)(=O)CC)nc2S(=O)(=O)c2ccc(Cl)cc2)CC1	-4	.	i	?	-105*	.
O=C(Cn1c(-c2cccs2)cc2ccccc21)NCCCN1CCN(c2ccccc2F)CC1	21	.	i	i	.	.
CCOc1ccc(NC(=O)c2cc3c(=O)n4cccc(C)c4nc3s2)cc1	3	.	i	i	.	.
O=C1C=CCC(/C=C/c2ccccc2)O1 (stereo unspecified)	1	15µM*	?	?	?	16µM*
CCOC(=O)N1CCN(S(=O)(=O)N2CCCC(C(=O)NCc3ccc(C)cc3)C2)CC1 (stereo unspecified)	3	.	i	?	-1	.
O=C(NCC(c1ccc(Cl)cc1)N1CCCCC1)c1ccccc1F (stereo unspecified)	-9	.	i	i	.	.
CCOC(=O)C1CCN(Cc2cn[nH]c2-c2ccccc2)CC1	-8	7%	i	i	-66*	0%
CCOC(=O)c1sc(NC(=O)CSc2nnc(C(C)C)n2C)nc1C	3	4%	i	23µM*	26	-9%
COc1ccc(-n2nnnc2/C=C\Nc2ccccc2C(=O)c2ccccc2)cc1	-4	26%	5.8µM*	4.6µM*	-14	10µM*
O=C(OCC(=O)N1CCCCC1)c1cc(NS(=O)(=O)c2ccc(Cl)c([N+](=O)[O-])c2)ccc1O	-8	?	i	i	-50*	-2%
O=C(CCC(=O)N1CCOc2ccc(Cl)cc21)NCCCN1CCN(c2ccccc2F)CC1	4	8%	i	i	-96*	-7%
O=C(Nc1ccc(Cl)cc1)c1cc2c(cc1O)[nH]c1ccccc12	26	4.6µM*	?	?	4	2%
COc1ccc(OC)c(-c2noc(N3CCN(c4cc(C)ccc4C)CC3)n2)c1	4	.	i	i	.	.
CCOc1ccc(NC(=O)C2CCN(S(C)(=O)=O)CC2)cc1	12	0.92µM*	i	?	-16	?
O=C(c1cc(-c2ccccc2)on1)N1CCN(C(=O)c2ccco2)CC1	4	-8%	i	i	3	1%
